Among the data in PubChem BioAssay (NCATS) are Potency values, retold here.

Results filed as inconclusive are left out. Active and inactive are the calls of the source. Unless noted, calls come from the whole dose curve.
Potency is the fitted concentration of half-maximal effect.

One test in a line: Cell Viability - BJ (AID 421).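 Note: cells exposed to compound for 40 hours at 37 °C before readout.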 To be noted: BJ fibroblast viability, qHTS. The essentials: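 Quantitative HTS: ATP depletion in BJ cells after 40 hr compound exposure in complete culture medium, detected with CellTiter-Glo; AC50 from standard Hill fits.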
(In general: Quantitative high-throughput screening tests each substance at several concentrations.)
In the case of `c1cc(OCC2CO2)cc(OCC2CO2)c1` (stereo not given), the Potency is 27.4 µM (active).

Regarding `CN(C)c1ccc(C2(c3ccc(N(C)C)cc3)OC(=O)c3cc(N(C)C)ccc32)cc1`, the Potency is > 92 µM (inactive).

`CO[C@H]1/C=C/O[C@@]2(C)Oc3c(C)c(O)c4c(O)c(c5c(c4c3C2=O)NC2(CCN(CC(C)C)CC2)N=5)=NC(=O)/C(C)=C\C=C\[C@H](C)[C@H](O)[C@@H](C)[C@@H](O)[C@@H](C)[C@H](OC(C)=O)[C@@H]1C`: the Potency was > 92 µM (inactive).

As for `O=C(OCC(COC(=O)c1ccccc1)(COC(=O)c1ccccc1)COC(=O)c1ccccc1)c1ccccc1`, the Potency is > 92 µM (inactive).

As for `ClC1=C(Cl)C(Cl)(Cl)C(Cl)=C1Cl`, the Potency is > 92 µM (inactive).

Regarding `CC(=O)Nc1ccc(C(=O)CCl)cc1`, the Potency was 36.2 µM (active).

Take `CC/C(=C(\c1ccccc1)c1ccc(OCCN(C)C)cc1)c1ccc(O)cc1`: the Potency is 45.1 µM (active).

Turning to `Nc1ccc2cc3ccccc3cc2c1`, the Potency is > 92 µM (inactive).

On to `c1ccc2c(c1)-c1cccc3c1c-2cc1ccccc13`, for which the Potency is > 92 µM (inactive).

Turning to `O=C=Nc1ccc(Cc2ccc(N=C=O)cc2)cc1`, the Potency was > 92 µM (inactive).

For the compound `O=[N+]([O-])c1cc([N+](=O)[O-])c2ccc(S(=O)(=O)O)cc2c1O`, the Potency was > 92 µM (inactive).

`Cc1cc(O)c(C(C)(C)C)cc1Sc1cc(C(C)(C)C)c(O)cc1C`: the Potency is 43.8 µM (active).

Consider `CCC(C)Nc1ccc(NC(C)CC)cc1` (stereo not given), for which the Potency was 14 µM (active).

Regarding `C=CC(=O)OCCOCCOC(=O)C=C`, the Potency was 35.8 µM (active).

Regarding `O=C1OC2(c3cc(Br)c(O)c(Br)c3Oc3c2cc(Br)c(O)c3Br)c2c(Cl)c(Cl)c(Cl)c(Cl)c21`, the Potency is > 92 µM (inactive).

With `Oc1ccc2cc(SSc3ccc4cc(O)ccc4c3)ccc2c1`, the Potency was 49.1 µM (active).

With `c1ccc2c(c1)ccc1cc3c(ccc4ccccc43)cc12`, the Potency is > 92 µM (inactive).

With `C/C=C1\C(=O)C[C@H]2[C@@H]3CCC4=CC(=O)CC[C@]4(C)[C@H]3CC[C@]12C`, the Potency is > 92 µM (inactive).

As to `C=C(C)c1ccccc1`, the Potency was > 92 µM (inactive).

For the compound `O=C1OC(O)C(C(Cl)Cl)=C1Cl` (stereo not given), the Potency was 41.2 µM (active).

The nature of the next test: Cell Viability - Hek293 (AID 427;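 active = compounds whose dose-response curve shows a full or clear partial loss of cell viability, called from curve shape rather than a numeric limit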;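 note: cells exposed to compound for 40 hours at 37 °C before reading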). To be noted: qHTS. The essentials: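 AC50 values derive from Hill-modelled concentration-response of ATP-based luminescence, normalized between DMSO-only and 100 uM tamoxifen controls. Cells were exposed in complete culture medium for 40 hr at 37 °C before detection.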
Consider `c1cc(OCC2CO2)cc(OCC2CO2)c1` (stereo not given), for which the Potency is 32.9 µM (active).

In the case of `Cc1cc(Nc2ccc(O)cc2)ccc1N`, the Potency is 52.8 µM (active).

Turning to `CN(C)c1ccc(C2(c3ccc(N(C)C)cc3)OC(=O)c3cc(N(C)C)ccc32)cc1`, the Potency was > 92 µM (inactive).

Turning to `O=C(OCC(COC(=O)c1ccccc1)(COC(=O)c1ccccc1)COC(=O)c1ccccc1)c1ccccc1`, the Potency was > 92 µM (inactive).

On to `ClC1=C(Cl)C(Cl)(Cl)C(Cl)=C1Cl`, for which the Potency was > 92 µM (inactive).

As for `CC(=O)Nc1ccc(C(=O)CCl)cc1`, the Potency was 37.9 µM (active).

Regarding `Nc1ccc2cc3ccccc3cc2c1`, the Potency was > 92 µM (inactive).

Regarding `c1ccc2c(c1)-c1cccc3c1c-2cc1ccccc13`, the Potency was > 92 µM (inactive).

`O=C=Nc1ccc(Cc2ccc(N=C=O)cc2)cc1`: the Potency was > 92 µM (inactive).

For the compound `O=[N+]([O-])c1cc([N+](=O)[O-])c2ccc(S(=O)(=O)O)cc2c1O`, the Potency was > 92 µM (inactive).

As to `Cc1cc(O)c(C(C)(C)C)cc1Sc1cc(C(C)(C)C)c(O)cc1C`, the Potency was 33.7 µM (active).

For the compound `CCC(C)Nc1ccc(NC(C)CC)cc1` (stereo not given), the Potency is 19.3 µM (active).

In the case of `CNc1ccc(O)cc1`, the Potency is 40.8 µM (active).

Turning to `C=CC(=O)OCCOCCOC(=O)C=C`, the Potency is 27 µM (active).

On to `O=C1OC2(c3cc(Br)c(O)c(Br)c3Oc3c2cc(Br)c(O)c3Br)c2c(Cl)c(Cl)c(Cl)c(Cl)c21`, for which the Potency was > 92 µM (inactive).

On to `Oc1ccc2cc(SSc3ccc4cc(O)ccc4c3)ccc2c1`, for which the Potency is 46.2 µM (active).

As for `c1ccc2c(c1)ccc1cc3c(ccc4ccccc43)cc12`, the Potency was > 92 µM (inactive).

As for `C=C(C)c1ccccc1`, the Potency is > 92 µM (inactive).

A short description of another test: Cell Viability - HepG2 (AID 433).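 Note: potency for ATP loss meaning cytotoxicity.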 To be noted: qHTS. The essentials: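 ATP luminescence (CellTiter-Glo) after 40 h compound exposure, 37 °C, HepG2, 1500 cells/well, complete medium. Normalized: DMSO = basal, 100 uM tamoxifen = 100% inhibition. AC50 via standard Hill equation.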
For `CN(C)c1ccc(C2(c3ccc(N(C)C)cc3)OC(=O)c3cc(N(C)C)ccc32)cc1`, the Potency is > 92 µM (inactive).

In the case of `CO[C@H]1/C=C/O[C@@]2(C)Oc3c(C)c(O)c4c(O)c(c5c(c4c3C2=O)NC2(CCN(CC(C)C)CC2)N=5)=NC(=O)/C(C)=C\C=C\[C@H](C)[C@H](O)[C@@H](C)[C@@H](O)[C@@H](C)[C@H](OC(C)=O)[C@@H]1C`, the Potency was > 92 µM (inactive).

In the case of `O=C(OCC(COC(=O)c1ccccc1)(COC(=O)c1ccccc1)COC(=O)c1ccccc1)c1ccccc1`, the Potency is > 92 µM (inactive).

For the compound `ClC1=C(Cl)C(Cl)(Cl)C(Cl)=C1Cl`, the Potency is 22.6 µM (active).

Take `CC(=O)Nc1ccc(C(=O)CCl)cc1`: the Potency is 40.3 µM (active).

Regarding `CC/C(=C(\c1ccccc1)c1ccc(OCCN(C)C)cc1)c1ccc(O)cc1`, the Potency was 29.4 µM (active).

For `Nc1ccc2cc3ccccc3cc2c1`, the Potency is > 92 µM (inactive).

Consider `c1ccc2c(c1)-c1cccc3c1c-2cc1ccccc13`, for which the Potency was > 92 µM (inactive).

`O=C=Nc1ccc(Cc2ccc(N=C=O)cc2)cc1`: the Potency is > 92 µM (inactive).

`O=[N+]([O-])c1cc([N+](=O)[O-])c2ccc(S(=O)(=O)O)cc2c1O`: the Potency was > 92 µM (inactive).

Consider `Cc1cc(O)c(C(C)(C)C)cc1Sc1cc(C(C)(C)C)c(O)cc1C`, for which the Potency is 32.3 µM (active).

For the compound `CCC(C)Nc1ccc(NC(C)CC)cc1` (stereo not given), the Potency is 13.5 µM (active).

With `CNc1ccc(O)cc1`, the Potency is 59.6 µM (active).

Consider `Oc1ccc2cc(SSc3ccc4cc(O)ccc4c3)ccc2c1`, for which the Potency is > 92 µM (inactive).

For `c1ccc2c(c1)ccc1cc3c(ccc4ccccc43)cc12`, the Potency is > 92 µM (inactive).

Regarding `C/C=C1\C(=O)C[C@H]2[C@@H]3CCC4=CC(=O)CC[C@]4(C)[C@H]3CC[C@]12C`, the Potency was > 92 µM (inactive).

On to `C=C(C)c1ccccc1`, for which the Potency is > 92 µM (inactive).
